# Rows were chosen to be rich in hits. Some 2.8% of all compounds tested hit in one or more screens of this group.
# CDK5 p35 inh: blocks human CDK5/p35 kinase activity; Recombinant CDK5/p35, ADP-Glo luminescence, 60 min; 330,000 tested, 0.01% active; inhibition, % at 10 µM; Q00535+Q15078;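 active means highest replicate inhibition of at least 50% and at least 75% of replicates reaching 50%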;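 further: plate controls were DMSO neutral control for no effect and GW8510 at 10 µM for full effect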
# Target sequence (Q00535 whole entry, looked up): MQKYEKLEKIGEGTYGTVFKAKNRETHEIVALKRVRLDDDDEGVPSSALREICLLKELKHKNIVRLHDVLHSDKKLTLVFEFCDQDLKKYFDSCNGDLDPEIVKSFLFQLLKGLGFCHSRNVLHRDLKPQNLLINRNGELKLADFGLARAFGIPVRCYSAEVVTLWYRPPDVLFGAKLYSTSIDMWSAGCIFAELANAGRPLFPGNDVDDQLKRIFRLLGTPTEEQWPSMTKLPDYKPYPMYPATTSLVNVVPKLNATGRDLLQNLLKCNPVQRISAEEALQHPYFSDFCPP
# Target sequence (Q15078 whole entry, looked up): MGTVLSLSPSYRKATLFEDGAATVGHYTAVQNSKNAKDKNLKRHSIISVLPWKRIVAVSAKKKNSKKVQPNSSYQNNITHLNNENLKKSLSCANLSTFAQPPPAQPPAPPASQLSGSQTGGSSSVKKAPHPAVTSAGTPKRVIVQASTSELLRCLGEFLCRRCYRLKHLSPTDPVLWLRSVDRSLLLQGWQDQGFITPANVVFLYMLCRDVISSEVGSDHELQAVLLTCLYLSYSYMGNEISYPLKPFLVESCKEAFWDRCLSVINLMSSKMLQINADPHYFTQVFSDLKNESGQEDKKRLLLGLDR
# FGF22 binding: binders of recombinant human FGF22 by thermal shift; Q9HCT0; SYPRO orange fluorescence; percent of sucrose octasulfate shift, DMSO zero; activity (Tm shift, normalised), % at 9.99 µM; 340,000 tested, 1.5% active; AID 651658;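 active means mean Tm shift, scaled 0 neutral to 100 positive control, at about 1.3% or above, every replicate too, limit read from the data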
# PglD inh: PglD (C. jejuni) enzyme inhibition; purified PglD enzyme, DTNB colorimetric CoA detection; inhibition, % at 12.5 µM; 360,000 tested, 0.098% active; AID 602405; in the data active means inhibition above about 16%, passing the limit was not always enough
# dFosB activator: activators of mouse delta FosB homodimer; P13346; activation, % at 25 µM; 340,000 tested, 0.99% active; purified delta FosB, TAMRA-CDK5 oligo fluorescence polarization; percent of positive-control signal above neutral wells;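 active means mean activation above about 17%, with every replicate also reaching it, limit read from the data, passing the limit was not always enough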
# SIRT5 inh: sirtuin-5 (human) deacylase inhibition | 330,000 tested, 1.1% active | inhibition, % at 15 µM | Purified SirT5, succinyl-peptide AMC, trypsin-coupled fluorescence; in the data active means inhibition above about 15%
# PvdQ acylase: P. aeruginosa PvdQ acylase inhibition. 340,000 tested, 0.063% active. purified PvdQ acylase, fluorescence plate reader. inhibition, % at 10 µM; in the data active means inhibition above about 30%, passing the limit was not always enough;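 further: 0% = vehicle neutral wells and 100% = reference inhibitor wells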
# Active calls of the source: *; / = no result given.
SMILES,CDK5 p35 inh,FGF22 binding,PglD inh,dFosB activator,SIRT5 inh,PvdQ acylase
CO[C@H]1CN(C)C(=O)c2ccc(NC(=O)C3CCC3)cc2OC[C@H](C)N(C(=O)NC(C)C)C[C@H]1C,/,0,-2,/,-1,/
CCSc1nnc(NC(=O)CSc2sc3c(O)cc(=O)[nH]c3c2C#N)s1,-1,/,5,-12,32*,-2
CCS(=O)(=O)N1CC2(C1)[C@H](c1ccccc1)[C@@H](CO)N2C(=O)C1CC1,/,0,/,/,-1,/
COc1ccccc1NC(=O)N1CC(=O)N2[C@H](C1)[C@H](c1ccc(C#CC3CC3)cc1)[C@@H]2CO,/,/,/,/,-2,/
O=[N+]([O-])c1ccc(COc2cccnc2)cc1,1,0,/,0,-2,-3
CN(CCO)c1ccc(C=NNc2ccc([N+](=O)[O-])cc2S(=O)(=O)Nc2ccccc2C(=O)O)cc1,/,/,-3,/,22*,/
O=C(C[C@@H]1CC[C@@H](NC(=O)NC2CCCC2)[C@@H](CO)O1)NCc1ccc(F)cc1,/,0,-3,/,-3,/
Cc1c(C)n2c(SCC(=O)Nc3ccc4c(c3)OCCO4)nnc2[nH]c1=O,-1,44*,1,-4,-5,-5
CNC[C@@H]1Oc2ccc(NC(=O)NC3CCCCC3)cc2C(=O)N([C@@H](C)CO)C[C@H]1C,/,0,1,/,0,/
Cc1nc(NC(=O)c2ccc(Br)o2)ccc1Br,-1,0,-6,1,3,5
Cc1c(C(=O)NCCCN2CCOCC2)oc2ccc(S(=O)(=O)N3CCOCC3)cc12,-1,43*,/,2,-2,2
CCOC(=O)C1(CCCc2ccccc2)CCN(C(=O)[C@@H]2C[C@@H](C)NC(=S)N2)CC1,1,52*,4,-4,-2,4
Oc1ccccc1-c1cc(C(F)(F)C(F)F)nc(-c2ccccc2)n1,0,/,-3,-4,/,3
Cn1cc(-c2ccc(Cl)cc2)cc(C#N)c1=O,-9,43*,/,-1,-6,10
C[C@@H]1CN([C@H](C)CO)C(=O)c2cc(N(C)C)ccc2O[C@H]1CN(C)S(=O)(=O)c1ccccc1,/,0,-1,/,33*,/
Cc1c(NC(=O)COc2cccc(Cl)c2Cl)c(=O)n(-c2ccccc2)n1C,0,43*,/,-4,-8,-12
CCOC(=O)C1=C(N)OC2=C(C(=O)CC(C)(C)C2)C1c1ccc(C)s1 (stereo not drawn),1,44*,/,-3,-1,-15
COC(=O)[C@H](Cc1c[nH]c2ccccc12)NC(=O)NCc1ccc(OC)cc1,2,0,2,-9,-10,-16
C[C@H]1CN([C@@H](C)CO)S(=O)(=O)c2ccc(C#Cc3ccc(F)cc3)cc2O[C@@H]1CN(C)S(C)(=O)=O,/,1,0,/,13*,/
O=C(C[C@H]1C=C[C@H](NC(=O)C2CC2)[C@H](CO)O1)NCCc1cscn1,/,/,/,/,2,/
CN(C)S(=O)(=O)n1cc(/C=C(\NC(=O)c2ccccc2Cl)C(=O)NCCCn2ccnc2)c2ccccc21,/,0,/,7,19*,-13
C[C@@H]1CN([C@@H](C)CO)C(=O)c2cccc(NS(=O)(=O)c3cn(C)cn3)c2O[C@H]1CN(C)Cc1ccc(C(=O)Nc2ccccc2N)cc1,/,0,/,/,1,/
O=C(c1cnccn1)N1CC[C@@H]2[C@H]1c1cc(-c3cccc(F)c3)ccc1N[C@@H]2CO,/,1,1,/,2,/
COc1ccc(CNC(=O)/C(C)=C\C(=O)O)cc1,-3,43*,/,1,-1,-15
O=C(Nc1cc(S(=O)(=O)Nc2ccccc2Cl)ccc1O)c1sc2cc(Cl)ccc2c1Cl,0,/,/,101*,/,-13
Cc1cccc(-n2nc(C(=O)c3ccco3)cc(-c3nc4ccccc4[nH]3)c2=N)c1,-1,0,-117,34*,-4,12
COCC(=O)N(C)C[C@H]1Oc2cc(C#Cc3cccnc3)ccc2S(=O)(=O)N([C@H](C)CO)C[C@@H]1C,/,0,0,/,2,/

# Compound activity (PubChem BioAssay)
